# Source: PubChem (several laboratories)
# Most compounds without a hit are left out; they make up all but 3.6% or so of the library.
# HSF-1 act = increases HSF-1 driven luciferase reporter signal; NIH3T3-HGL HSF-1 luciferase reporter, MG132, 8 h; 100% = twice DMSO control signal; activation, % at 9 µM; actives 1.7% (n = 300,000); AID 504408;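 active = mean replicate activation of at least 50% with a set share of replicates each reaching 50%; inconclusive = only one of those two conditions met; inactive = mean below 50% and too few replicates reaching it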;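 also: 0% = median of the neutral control wells and 100% = twice that signal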
# TROY NFkB inh = blocks TROY-dependent signaling in reporter cells | AID 1347056 | inhibition, % at 10 µM | Q293 LMP1-TROYcd NF-kB luciferase reporter, 4 h | actives 0.98% (n = 360,000);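 active = compounds whose plate-normalised and pattern-corrected inhibition of the luciferase reporter signal at the single screening dose is 50% or more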
# LGR2 inh = blocks bursicon-induced cAMP signaling via Drosophila LGR2 | AID 720647 | inhibition, % at 9.99 µM | actives 0.35% (n = 380,000) | HEK293 LGR2, CRE-luciferase, bursicon-stimulated, 4 h;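 active = drop in luminescence signal, shown as inhibition above about 50% in the replicate tests, limit read from the data, passing the limit was not always enough; inconclusive = probably only some replicates passing the limit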;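 also: agonist challenge used bursicon conditioned medium at about half maximal strength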
# HSF1 inhib = HSF1 inhibition; NIH3T3-HGL HSE-luciferase, MG132-induced, luminescence 8 h; stronger effect = lower value; actives 0.77% (n = 300,000); AID 2098; activity change, negative = inhibition, % at 7.5 µM (by protocol);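 active = more than half of replicate wells show activity change below -50%, luminescence cut by over half; inconclusive = some wells, but at most half, below -50%; inactive = no replicate well below -50%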;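 also: luciferase reports HSF-1 transcriptional activity via heat shock element; 0% = median of DMSO wells and -100% = zero luminescence signal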
# EBV LMP1 NFkB = reduces LMP1-driven NF-kappaB luciferase signal | LMP1-induced NF-kappaB luciferase reporter cells, luminescence | inhibition, % at 12.5 µM | actives 0.69% (n = 350,000) | AID 504558; in the data active = inhibition above about 41%; inconclusive = no clear call, values can overlap the other calls;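 also: 0% = neutral control wells and 100% = reference inhibitor control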
# TWEAK Fn14 block = inhibitors of TWEAK-Fn14 interaction signaling | TWEAK-stimulated Fn14 reporter cells, luciferase luminescence, 8 h | inhibition, % at 10 µM | actives 2% (n = 360,000) | AID 1159606; in the data active = inhibition above about 50%
# Starred values were filed as active, the others as inactive; ? = inconclusive; . = not tested or not shown.
SMILES,HSF-1 act,TROY NFkB inh,LGR2 inh,HSF1 inhib,EBV LMP1 NFkB,TWEAK Fn14 block
O=C(Nc1nc2c(s1)CCCC2)c1ccc(Br)s1,59*,6,26,34,-24,55*
COc1ccc(/C=N/NC(=O)c2ccc3ccccc3c2)cc1OS(=O)(=O)c1ccc(NC(C)=O)cc1,-8,37,.,-9,24,52*
Cc1ccc2occ(/C=N/NC(=O)c3ccncc3)c(=O)c2c1,-9,21,16,-9,3,39
O=[N+]([O-])c1cnc(Sc2ccncn2)c([N+](=O)[O-])c1,.,3,-14,.,26,-1
CCOC(=O)c1ccc(NC(=O)CC2COc3ccccc3O2)cc1 (configuration not stated),-85,-8,.,-81*,1,-1
CCOc1ccc(C)cc1S(=O)(=O)NC1CCCCC1,61*,1,.,22,-6,20
Nc1ccc(C(=O)Nc2nc3ccccc3s2)cc1,57*,-13,-13,33,-31,62*
N/C(=N\NC(=O)Nc1ccc(Cl)cc1)c1ccccn1,-11,64*,-64,4,-9,31
O=C(Nc1ccn(CCOC(=O)c2ccccc2)c(=O)n1)c1ccccc1,.,54*,-2,.,.,-10
C[C@@H]1CN([C@@H](C)CO)C(=O)c2cc(NC(=O)Nc3ccc4c(c3)OCO4)ccc2O[C@@H](C)CCCCO[C@@H]1CN(C)C(=O)c1ccccc1,.,.,17,.,.,.
CCc1c(C2(O)CCCCC2)[nH]c2ccc(C(F)(F)F)cc12,-23,56*,4,-3,-9,16
O=C(CC1CC1)N1CC(=O)N2[C@H](CO)[C@H](c3ccc(C#Cc4cccc(F)c4)cc3)[C@H]2C1,.,.,-3,.,.,.
O=C(COC(=O)c1ccc(O)cc1O)Nc1ccc(Cl)cn1,16,8,0,6,-1,-4
Cc1ccc(O)c(NC(=O)Cc2ccc3ccccc3c2)c1,161*,-32,-18,142,-26,-16
CCC(=O)N1CC(=O)N2[C@@H](CO)[C@@H](c3ccc(-c4ccccc4F)cc3)[C@@H]2C1,.,.,-21,.,.,.
Oc1c(Cl)cc(CN2CCCCC2)c2cccnc12,31,18,.,4,63*,9
O=C(NCc1ccccn1)c1cc(-c2ccc(-c3ccccc3)cc2)nc2ccccc12,84*,-23,-20,29,3,23
Cc1ccc(/C=C2/CCc3c([nH]c4ccccc34)C2=O)cc1,19,17,.,13,-63,37
CCC(C)(C)C1CCC(=NNC(=S)Nc2ccccc2)CC1 (configuration not stated),-29,0,-11,-21,-5,-5
CN1CCN(S(=O)(=O)c2ccc(NC(=O)Nc3cccc(Cl)c3)cc2)CC1,12,-28,.,16,-11,3
Cn1c(COc2ccccc2O)[n+](C)c2ccccc21,-5,-4,-3,-4,13,11
O=C(COC(=O)CNC(=O)c1ccccc1F)NCCNC(=O)COC(=O)CNC(=O)c1ccccc1F,-8,6,4,-1,7,-3
Cc1ccc(NC(=O)Cc2ccc(Cl)c(Cl)c2)cc1S(=O)(=O)N(C)C,4,34,1,1,8,45
Cc1ccc(-c2cc3nc(-c4ccc(Br)cc4)cc(N)n3n2)cc1,13,13,-6,-2,5,17
Cc1cc(-c2nc3ncccc3o2)ccc1NC(=S)NC(=O)C(C)C,52*,-65,0,38,-8,12
SMILES,HSF-1 act,TROY NFkB inh,LGR2 inh,HSF1 inhib,EBV LMP1 NFkB,TWEAK Fn14 block
Cc1cc(C(=O)CCl)c(C)n1CCc1ccc(F)cc1,31,-9,17,-1,-2,9
O=C(/C(=C(\[O-])c1ccccc1)[n+]1ccc2ccccc2c1)c1ccc(Cl)cc1,-66,-3,-3,-57*,5,2
COc1ccc(C(=O)N2CC(=O)Nc3ccccc32)cc1S(=O)(=O)N1CCOCC1,-5,-8,-23,-5,-9,-2
O=C(Nc1nc2c(s1)COc1ccccc1-2)c1cccs1,12,-3,8,4,-165,40
CO[C@H]1CN(C)C(=O)c2cc(NC(=O)NC(C)C)ccc2OC[C@@H](C)N(CC2CC2)C[C@@H]1C,.,.,15,.,.,.
CCCNC(=O)NC[C@H]1[C@H](c2ccc(C3=CCCC3)cc2)[C@H](CO)N1C(C)=O,.,.,-3,.,.,.
CC(C)Cc1nc2oc3c(Cl)ncnc3c2c2c1CCC2,14,-7,-2,0,-2,90*
S=C(NCC1CCCCC1)Nc1ccc(Oc2ccccc2)cc1,-2,46,-1,-3,48*,18
Cn1cnc(S(=O)(=O)N[C@H]2CC[C@@H](CC(=O)NCC3CCCCC3)O[C@@H]2CO)c1,.,.,1,.,.,.
CCOc1cc(CNc2ccc3c(c2)OCCO3)cc(Br)c1OC,-58,85*,.,-47,32,94*
CCN(CC)S(=O)(=O)c1ccc2c(c1)c(=O)c(C(=O)NCc1ccco1)cn2C,-93,-5,-2,-90*,2,0
OC[C@@H]1[C@@H](c2ccccc2)C2(CN(CC3CC3)C2)N1Cc1cncnc1,.,.,-17,.,.,.
C[C@H](CO)N1C[C@H](C)[C@H](CN(C)Cc2ccccc2)Oc2ncc(C3=CCCC3)cc2C1=O,.,.,0,.,.,.
O=C(NC1CC1)c1sc2cc(Cl)ccc2c1Cl,42,-46,-33,19,-13,-11
CCCN1[C@H](C(=O)NC2CCC2)[C@@H](CO)[C@@H]2Cn3c(ccc(-c4ccccc4F)c3=O)[C@@H]21,.,.,0,.,.,.
C[C@@H](NC(=O)C[C@H]1CC[C@@H](NS(=O)(=O)c2cccc(F)c2)[C@H](CO)O1)c1ccccc1,.,.,-12,.,.,.
CC(C)=CC(=O)Nc1ccc(Cl)cc1,51*,-59,-64,27,-30,-14
Oc1ccc(C[C@H]2CNC(=S)N2CC2CCCN2C[C@H](Cc2ccc(O)cc2)N2C[C@H](Cc3ccccc3)N(CC3CCCCC3)C2=S)cc1 (some centres not stated),.,0,15,.,11,62*
O=c1oc2ccccc2c(O)c1/C=N/c1ccccn1,-7,27,.,-3,50*,15
COc1ccccc1C(=O)Nc1nc2ccccc2s1,-90,85*,105*,-88*,85*,104*
